This is one part of the list. The true hit rate is not given.
Target: furin, P09958
Experiment: furin cleavage Z-score vs untreated control; higher = more cleavage, active = 3.5 or more, inactive = 1 or less, 8 variable residues between constant flanks
Outline: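 The cleavage Z-score is the log read count relative to furin-free reactions, lowess-adjusted and scaled by median absolute deviation. Counts came from sequencing DNA released from bead-bound 8-mer peptide–cDNA fusions after digestion with purified furin for 7.5, 15 or 30 min.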
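Further: purified furin at 1:10 enzyme:substrate in 50 mM HEPES pH 7.5.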

Sequence of furin, P09958 (P09958 whole entry): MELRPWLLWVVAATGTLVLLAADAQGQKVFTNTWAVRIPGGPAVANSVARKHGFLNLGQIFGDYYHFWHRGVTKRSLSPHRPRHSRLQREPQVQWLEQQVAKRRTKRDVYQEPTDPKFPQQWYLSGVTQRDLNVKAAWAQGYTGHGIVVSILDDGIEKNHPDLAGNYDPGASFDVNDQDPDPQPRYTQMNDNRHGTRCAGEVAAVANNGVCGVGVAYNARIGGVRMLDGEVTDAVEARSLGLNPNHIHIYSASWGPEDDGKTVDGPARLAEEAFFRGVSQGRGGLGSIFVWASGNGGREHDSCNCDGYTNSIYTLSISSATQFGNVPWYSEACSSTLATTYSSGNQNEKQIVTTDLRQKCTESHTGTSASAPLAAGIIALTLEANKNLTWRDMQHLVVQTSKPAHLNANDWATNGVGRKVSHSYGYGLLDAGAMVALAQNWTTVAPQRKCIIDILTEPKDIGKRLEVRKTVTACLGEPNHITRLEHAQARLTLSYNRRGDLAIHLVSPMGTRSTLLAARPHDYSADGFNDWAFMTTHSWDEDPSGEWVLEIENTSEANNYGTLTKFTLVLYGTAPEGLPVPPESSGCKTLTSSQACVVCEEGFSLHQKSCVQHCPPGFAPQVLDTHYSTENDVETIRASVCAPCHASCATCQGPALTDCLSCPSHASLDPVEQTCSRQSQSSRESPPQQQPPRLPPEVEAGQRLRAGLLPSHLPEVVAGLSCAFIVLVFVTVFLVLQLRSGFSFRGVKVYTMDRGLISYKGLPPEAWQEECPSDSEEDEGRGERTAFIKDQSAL

Row | Sequence | furin cleavage Z-score (7.5 min) | furin cleavage Z-score (15 min) | furin cleavage Z-score (30 min)
1 | CAAETTVRLRAGNASASA [HC927] | 0.749 (inactive) | -0.382 (inactive) | 0.0108 (inactive)
2 | CARCVRICSKAGNASASA [FS-2899] | 1.54 | -0.229 (inactive) | -0.326 (inactive)
3 | CASYPCSAHLAGNASASA [HC2489] | 0.414 (inactive) | -1.17 (inactive) | 1.74
4 | CATFALWRVSAGNASASA [HC1200] | -1.06 (inactive) | -0.9 (inactive) | -0.368 (inactive)
5 | CAVLCCSMSYAGNASASA [HC2005] | 0.0781 (inactive) | 1.47 | 0.67 (inactive)
6 | CARFRRSVPRAGNASASA [FS-2667] | 8.62 (active) | 7.98 (active) | 7.02 (active)
7 | CARERRSEEPAGNASASA [FS-1890] | -0.884 (inactive) | 3.45 | 0.678 (inactive)
8 | CADFVRSITPAGNASASA [FS-1878] | -0.721 (inactive) | -0.817 (inactive) | -2.11 (inactive)
9 | CARFRRSETPAGNASASA [FS-1854] | 6.5 (active) | 5.93 (active) | 5.18 (active)
10 | CARFRRAANRAGNASASA [FS-1702] | 7.75 (active) | 10.5 (active) | 7.34 (active)
11 | CARFYRYMGRAGNASASA [FS-2141] | 0.0635 (inactive) | 0.964 (inactive) | -0.333 (inactive)
12 | CARFRKAYKPAGNASASA [FS-2926] | 0.349 (inactive) | -0.617 (inactive) | -0.661 (inactive)
13 | CARSRRQDVRAGNASASA [FS-2818] | 1.35 | 3.52 (active) | 2.66
14 | CARSRRRSGRAGNASASA [FS-3094] | 1.03 | 0.486 (inactive) | 1.5
15 | CARRFRSVPRAGNASASA [FS-2369] | -0.464 (inactive) | 0.0993 (inactive) | 0.454 (inactive)
16 | CATFHKAEYRAGNASASA [EK4] | -1.71 (inactive) | -2.3 (inactive) | -0.599 (inactive)
17 | CARAAVCTRGAGNASASA [HC751] | 0.0348 (inactive) | -0.103 (inactive) | -0.127 (inactive)
18 | CAISWCLWWLAGNASASA [HC580] | -1.57 (inactive) | -0.298 (inactive) | -1.76 (inactive)
19 | CARRIRPTHPAGNASASA [FS-3048] | -1.48 (inactive) | -0.376 (inactive) | -2.07 (inactive)
20 | CAPCTTPCSGAGNASASA [HC1959] | -0.283 (inactive) | -0.0949 (inactive) | 0.269 (inactive)
21 | CARHPRSPPRAGNASASA [FS-2679] | 2.12 | 2.59 | 4.01 (active)
22 | CATVTESDIRAGNASASA [HC1484] | -1.23 (inactive) | -2.19 (inactive) | -1.8 (inactive)
23 | CARFRRQDIRAGNASASA [FS-2664] | 2.04 | 2.56 | 4.18 (active)

Row | Sequence | furin cleavage Z-score (7.5 min) | furin cleavage Z-score (15 min) | furin cleavage Z-score (30 min)
24 | CASPPVPPPRAGNASASA [HC1321] | 0.641 (inactive) | 2.74 | 1.49
25 | CARFRRQQWKAGNASASA [FS-2416] | -0.28 (inactive) | -0.542 (inactive) | -0.363 (inactive)
26 | CAREERSWFRAGNASASA [FS-2910] | 1.59 | -0.354 (inactive) | -1.01 (inactive)
27 | CARFRRLWPCAGNASASA [FS-1705] | -0.433 (inactive) | -0.574 (inactive) | 0.464 (inactive)
28 | CARTRRQDIRAGNASASA [FS-2836] | 3.19 | 3.96 (active) | 4.46 (active)
29 | CADQMEECSQAGNASASA [HC1822] | -1.95 (inactive) | 0.171 (inactive) | 0.415 (inactive)
30 | CAVQCCSMSYAGNASASA [HC2022] | -0.966 (inactive) | 0.322 (inactive) | 0.723 (inactive)
31 | CADLCGSVFLAGNASASA [HC300] | -2.25 (inactive) | -0.764 (inactive) | -0.906 (inactive)
32 | CASDGSWSTVAGNASASA [HC1361] | 1.87 | 1.47 | 0.994 (inactive)
33 | CARWKRGLDWAGNASASA [FS-3214] | 7.21 (active) | 8.26 (active) | 10.3 (active)
34 | CARWKRNLDFAGNASASA [FS-2199] | 6.47 (active) | 7.97 (active) | 10.7 (active)
35 | CARWKRPIDLAGNASASA [FS-3131] | -0.222 (inactive) | 0.7 (inactive) | 0.99 (inactive)
36 | CARAKRQKDFAGNASASA [FS-2885] | 3.42 | 4.84 (active) | 4.86 (active)
37 | CARWKRPAFTAGNASASA [FS-1806] | -0.259 (inactive) | 0.293 (inactive) | -0.665 (inactive)
38 | CALHTPGCVPAGNASASA [HC271] | -1.15 (inactive) | -0.17 (inactive) | 0.0406 (inactive)
39 | CAWIWFCLLLAGNASASA [HC1656] | -0.725 (inactive) | -0.337 (inactive) | -0.583 (inactive)
40 | CAKWSRHRRMAGNASASA [FS-175] | 11.5 (active) | 12.9 (active) | 11.2 (active)
41 | CACWPRHRRVAGNASASA [FS-1314] | 0.553 (inactive) | 1.38 | 2.27
42 | CASQSRIRRMAGNASASA [FS-504] | 9.85 (active) | 9.09 (active) | 8.46 (active)
43 | CATQRRGRTGAGNASASA [HC903] | -0.796 (inactive) | -0.169 (inactive) | -0.351 (inactive)
44 | CATQSRIRRMAGNASASA [FS-511] | 5.23 (active) | 7.4 (active) | 6.25 (active)
45 | CAMRAFQRRMAGNASASA [FS-276] | -1.44 (inactive) | -1.21 (inactive) | -0.935 (inactive)
46 | CAMRLRIRRMAGNASASA [FS-1601] | 10.1 (active) | 8.78 (active) | 9.1 (active)
